Screens deposited in PubChem by National Center for Advancing Translational Sciences (NCATS).
Most compounds without a hit are left out; they make up all but 0.25% or so of the library.
PGK inhibitor: qHTS Assay to Find Inhibitors of Phosphoglycerate Kinase; 0.043% of 380,000 active; Potency, µM (doses to about 57.5 µM), inactives show top-dose activity change, negative = inhibition, most hits filed as inhibitors; AID 602233, 2012; PGK/GAPDH coupled, Kinase-Glo luminescence, 60 min; note: % is set by controls: 0 for no effect and ±100 for the full control effect; nearly all actives have a fitted effect of over 60% in size
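Luminescent ATP detection (Kinase-Glo Plus) follows a 60-minute room-temperature incubation, with wells lacking PGK as controls. Buffer: 100 mM TEA (pH 7.6), 5 mM MgCl2, 0.01% Tween-20. Coupling enzyme GAPDH (100 nM final) supplies unstable 1,3-BPG in-well.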
RGS4 inhibitor: Inhibitors of Regulator of G Protein Signaling (RGS) 4: qHTS | Transcreener GDP fluorescence polarization, RGS4-accelerated GTP hydrolysis | Potency, µM (titrated, usually from 114 µM), without a hit: top-dose activity change, negative = inhibition, most hits filed as inhibitors | AID 504845, 2011 | Regulator of G-protein signaling 4 (Homo sapiens), P49798 | 0.039% of 390,000 active; note: % is set by controls: 0 for no effect and ±100 for the full control effect; nearly all actives have a fitted effect of over 75% in size
Target sequence (P49798 whole entry, looked up): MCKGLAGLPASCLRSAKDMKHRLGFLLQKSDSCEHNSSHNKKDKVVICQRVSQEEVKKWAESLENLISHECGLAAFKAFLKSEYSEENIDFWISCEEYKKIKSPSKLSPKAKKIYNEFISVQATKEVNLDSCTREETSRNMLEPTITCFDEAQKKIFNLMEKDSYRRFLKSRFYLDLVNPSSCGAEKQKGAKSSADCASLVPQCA
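MLSMR compounds (23 nl, pin-transferred) preincubated 10 min at room temperature with a 500nM (2x) first reagent, then RGS4 at 900nM (2x) plus Transcreener GDP mix added; fluorescence polarization (620/688 nm) read before and after 90 min at 30 °C.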
Tb PFK inh-1: qHTS Assay to Find Inhibitors of T. brucei phosphofructokinase | ATP-dependent 6-phosphofructokinase (Trypanosoma brucei brucei), O15648 | T. brucei PFK, ADP-Glo luminescence | Potency, µM (highest dose often 57.5 µM), for inactives: at the top dose activity, negative = inhibition, hits mostly inhibitors | 0.17% of 330,000 active | AID 485367, 2010;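 note: 0% = uninhibited 1x PFK enzyme wells and -100% = no-enzyme wells; nearly all actives have a fitted effect of over 60% in size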
Target sequence (O15648 whole entry, looked up): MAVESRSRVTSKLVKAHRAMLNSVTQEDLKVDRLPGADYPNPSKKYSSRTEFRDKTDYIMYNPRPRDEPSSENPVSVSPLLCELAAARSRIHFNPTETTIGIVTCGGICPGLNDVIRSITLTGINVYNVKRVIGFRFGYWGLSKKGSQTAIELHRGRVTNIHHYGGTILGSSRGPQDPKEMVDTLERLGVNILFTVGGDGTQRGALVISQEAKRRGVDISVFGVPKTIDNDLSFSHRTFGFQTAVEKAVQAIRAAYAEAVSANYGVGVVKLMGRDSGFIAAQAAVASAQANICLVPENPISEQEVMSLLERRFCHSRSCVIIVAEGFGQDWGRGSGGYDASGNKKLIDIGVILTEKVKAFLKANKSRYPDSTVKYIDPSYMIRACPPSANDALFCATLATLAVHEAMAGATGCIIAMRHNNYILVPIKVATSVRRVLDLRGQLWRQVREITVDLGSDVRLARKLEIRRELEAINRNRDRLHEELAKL
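PFK 1.25 nM, F6P 0.5 mM, ATP 0.1 mM, 0.1 M TEA pH 8.0, 5 mM MgCl2, 0.01% Tween20, 0.1% BSA; 45 min RT. ADP-Glo readout. qHTS titration up to 57 uM; curves fitted, compounds curve-classed.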
BCR signal inh: qHTS Assay to Find Inhibitors of Chronic Active B-Cell Receptor Signaling; Potency, µM (doses to about 46.1 µM), inactives show top-dose activity change, negative = inhibition, usual class: inhibitors; ABC-DLBCL IkBa-CBG/CBR reporter, luminescence ratio, 4 h; 0.05% of 340,000 active; active = well fitted inhibition curve with a large enough effect in the signal ratio, with a control signal flat, not every such curve was filed as active; inconclusive = small, poorly fitted or top-dose-only effect, or effect the other way, or a change in a side signal; the % refers to the signal ratio;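 note: plate controls were basal doxycycline-induced cells for no effect and cells given 10 µM MG132 for full effect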
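TMD8 ABC-DLBCL cells carrying doxycycline-inducible green luciferase fused to IkappaBalpha plus unfused red luciferase were exposed to compounds (up to 46 uM) for 4 hrs at 37C. Activity came from the overlap-corrected green/red luminescence ratio.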
USP2a inh: qHTS Assay for Inhibitors of Ubiquitin-specific Protease USP2a Using CHOP2 as the Reporter. Ubiquitin carboxyl-terminal hydrolase 2 (Homo sapiens), O75604. USP2 core, Ub-CHOP2 coupled fluorogenic reporter, 485/531. Potency, µM (titrated, usually from 38.3 µM), without a hit: at the top dose activity change, negative = inhibition, hits mostly inhibitors. 0.01% of 330,000 active. AID 463254, 2010;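 note: plate controls were DMSO wells for no effect and full inhibition by NEM control for full effect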
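USP2 core (10nM final) preincubated 30min RT with compound in 20mM Tris-HCl pH 8.0, 2mM CaCl2, 2mM beta-mercaptoethanol, 0.05% CHAPS; 25nM Ub-CHOP2 plus 25nM reporter substrate added, fluorescence (Ex485/Em531) read after 60min.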
Tb PFK KinaseGlo: Tb PFK orthogonal confirmatory assay using ATP depletion (Kinase-Glo Plus) as an alternative measure of Tb PFK activity: Hit Validation; 47% of 1,100 active; Potency, µM (doses to about 57.5 µM), without a hit: top-dose inhibition; shares compounds with Tb PFK inh-1; Tb PFK enzyme, ATP depletion, Kinase-Glo Plus luminescence; calls by dose curve; note: nearly all actives have a fitted effect of over 60% in size
Tb PFK inh-2: Inhibitors of T. brucei phosphofructokinase: Hit Validation. 41% of 1,100 active. Potency, µM (highest dose often 57.5 µM), for inactives: at the highest dose activity change, negative = inhibition, most hits filed as inhibitors. purified T. brucei PFK, ADP-Glo luminescence, 45 min. shares compounds with Tb PFK inh-1;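 note: plate controls were full PFK enzyme control for no effect and no enzyme control for full effect; nearly all actives have a fitted effect of over 60% in size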
* = called active by the depositor; i = inactive; ? = inconclusive; . = no result shown; [ ] = remark or other dose. Unless noted, calls come from the whole dose curve; as a rule, active = well fitted curve in the direction sought with a large enough effect; inconclusive = small, poorly fitted or top-dose-only effect, or another doubt; inactive = no such curve, though single readings can be large; an effect the other way counts as inactive or inconclusive. Potency is the fitted concentration of half-maximal effect.

SMILES | PGK inhibitor | RGS4 inhibitor | Tb PFK inh-1 | BCR signal inh | USP2a inh | Tb PFK KinaseGlo | Tb PFK inh-2
Cc1nnc(SCC2=C(C(=O)O)N3C(=O)C(NC(=O)Cn4nc(C(F)F)cc4C)C3SC2)s1 (stereo not drawn) | ? | -11.6% | -10.3% | -4.7% | 0.3% | . | .
COCCNC(=O)/C(C#N)=C/c1ccc(O)c([N+](=O)[O-])c1 | i | 12.8% | -4.5% | 3.4% | 0.8% | . | .
N=C1SCC(=O)N1c1ncc(Cc2cccc(Cl)c2)s1 | i | -12.1% | ? | ? | 4.2% | 23.9µM* | ?
CCn1cc(/C=N\NC(=O)Cc2ccc(Cl)cc2)cn1 | 2.4% | 9.0% | 19µM* | -3.7% | 5.6% | 7.57µM* | 15.1µM*
CCOc1ccc(NC(=O)Cn2sc3nc(C)cc(C)c3c2=O)cc1 | 0.1% | -128.5% | ? | 5.9% | -1.4% | ? | 8.49µM*
Cc1nc(SCc2ccc(Cl)c(Cl)c2)n[nH]1 | -1.2% | 15.5% | 21.3µM* | 1.5% | 0.3% | 12µM* | ?
COC(=O)\C(C(C)=O)=C(/C=C/C=C/C=C/N(C)C)N(C)C | ? | -48.0% | ? | 0.5% | 3.5% | ? | ?
COc1ccc(-c2nn3c(-c4cc(C)[nH]n4)nnc3s2)cc1 | . | -10.8% | . | . | . | . | .
Cc1cc(C)n2nc3nc(N4CCCCC4)nc(-c4ccco4)c3c2n1 | -3.8% | ? | ? | -1.4% | -1.3% | 8.6% | -1.7%
COc1ccc(S(=O)(=O)NNC(=O)c2cc3cc4ccccc4nc3s2)cc1 | -1.5% | 16.5%[56.9 µM] | ? | ? | -3.5% | -35.1% | ?
Cc1cccc(N2CCN(C(=O)Cn3sc4nc(C)cc(C)c4c3=O)CC2C)c1 (stereo not drawn) | -7.9% | -114.2% | 15.1µM* | 20.3% | 0.1% | 2.1% | -5.8%
COc1ccccc1NS(=O)(=O)c1cc(NC(=O)c2sccc2C)ccc1N1CCCC1 | -0.3% | ? | ? | 2.5% | 6.6% | 12µM* | 23.9µM*
O=C(N/N=C/c1ccco1)C1COc2ccccc2O1 (stereo not drawn) | -9.7% | 23.8% | ? | 2.4% | 6.8% | ? | ?
N#Cc1cccc(NC(=O)COC(=O)c2cccc(N3C(=O)c4ccccc4C3=O)c2)c1 | -7.6% | -18.7% | ? | ? | 2.1% | ? | ?
Cc1ccc(C(=O)Nc2nnc(CC(=O)N/N=C/c3ccncc3)s2)cc1 | . | ? | 1.4% | -3.4% | -2.4% | . | .
CCOc1cccc(CC(=O)NCc2ccc3c(c2)CCN3C(=O)c2cccc(C)c2)c1OCC | 9.2% | 13.1% | . | . | . | . | .
O=C(O)C1CCCCC1C(=O)Nc1cccc(Br)c1 (stereo not drawn) | ? | -14.3% | 16.9µM* | 3.8% | 3.7% | 12µM* | 26.9µM*
CN1CCOc2cc(S(=O)(=O)N3CCN(c4nc(-c5cccs5)nc5ccccc45)CC3)ccc21 | . | -3.4% | . | . | . | . | .
O=C(Nc1ccc(Cl)c(Cl)c1)c1ccccc1 | -7.5% | 0.1% | ? | -15.4% | 0.7% | . | .
Nc1nc(=S)c2[nH]c(=S)[nH]c2[nH]1 | -8.3% | -37.3% | . | . | . | . | .
O=C(CC(c1ccccc1)c1cc(Br)ccc1O)NCC1(c2ccccc2)CCCC1 (stereo not drawn) | 6.4% | 6.9% | . | . | . | . | .
Cc1ccc(C(=O)O)cc1NC(=S)NC(=O)Cc1ccccc1 | -7.5% | 1.0% | ? | -6.3% | -0.2% | -27.5% | ?
O=[N+]([O-])/C=C\c1ccc(N2CCCC2)c(F)c1 | -8.2% | ? | ? | ? | 0.7% | 2.39µM* | 6.01µM*
O=C(NCCn1cc(SCc2ccccc2Cl)c2ccccc21)c1cccs1 | -8.1% | -0.6% | . | . | . | . | .
CCCN1CNc2c(c(=O)[nH]c(=S)n2CCc2cccs2)C1 | . | 8.8% | . | . | . | . | .
SMILES | PGK inhibitor | RGS4 inhibitor | Tb PFK inh-1 | BCR signal inh | USP2a inh | Tb PFK KinaseGlo | Tb PFK inh-2
Clc1ccccc1CSC1=NCCCN1 | i | -3.9% | -0.5% | 7.9% | 1.5% | . | .
CC(O)CNc1nc(Cl)c(C#N)s1 (stereo not drawn) | 9.5% | -1.2% | -19.9% | 0.0% | 1.0% | . | .
O=C(NC1CCCC1)c1ccc(CSc2nc3ccncc3n2Cc2ccc(F)cc2)cc1 | -4.5% | -25.5% | ? | -4.2% | 2.3% | ? | 26.9µM*
Cc1cccc(-c2[nH]c(C(C)(C)C)nc2-c2ccc3nccnc3c2)n1 | . | -7.4%[56.9 µM] | . | . | . | . | .
Cc1cc(C)c(C)c(S(=O)(=O)N2CCC(C(=O)OCC(=O)N3c4ccccc4NC(=O)C3(C)C)CC2)c1C | -3.9% | -43.5% | ? | 8.2% | 0.6% | ? | ?
COCCCNC(=O)c1cc(=O)n(Cc2ccc(Cl)cc2)c2ccccc12 | 16.3% | -31.8% | 10.7µM* | 6.0% | -0.6% | 23.9µM* | ?
O=C1OC(Nc2ccc(F)cc2F)c2ccccc21 (stereo not drawn) | -5.6% | 3.8%[11.4 µM] | -0.5% | 0.3% | 3.8% | . | .
Nc1nc(=S)c2[nH]cnc2[nH]1 | -1.2% | ? | ? | ? | -0.1% | ? | ?
COC(=O)c1sc(NC(=O)c2cc(-c3ccccc3)nc3ccccc23)c(C#N)c1C | 2.2% | -40.2%[11.4 µM] | 6.75µM* | ? | -3.8% | 8.49µM* | 15.1µM*
O=C(O)COc1ccccc1C=NNc1ccc([N+](=O)[O-])cc1S(=O)(=O)Nc1ccc(Cl)cc1 | -10.1% | -14.9% | 19µM* | ? | -9.5% | 30.1µM* | ?
NC(=O)N/N=C1\c2ccccc2-c2c(C(N)=O)cccc21 | -7.6% | 34.7% | ? | -1.4% | 5.9% | 11.2% | -4.4%
N#Cc1sc(NCc2ccccc2)nc1Cl | i | -8.6% | 19µM* | 12.9% | 3.9% | 10.7µM* | 26.9µM*
COc1ccc(-c2nnc(SCC(=O)NC3CCCC3)nc2-c2ccc(OC)c(OC)c2)cc1OC | 8.3% | -14.7% | . | ? | . | . | .
O=C(NNC(=O)c1ccccc1Br)c1ccc2nc[nH]c2c1 | -8.3% | 19.6% | 21.3µM* | ? | -1.7% | ? | ?
N=C1SCC(=O)N1c1ncc(Cc2ccccc2Cl)s1 | i | 2.0% | 2.1% | ? | 2.1% | . | .
